# Data published in the supplement of paper PMC3545927.
# Some of the results follow. The true hit rate is not given.
# Target: furin, P09958
# Experiment: furin cleavage Z-score vs untreated control; higher = more cleavage, active = 3.5 or more, inactive = 1 or less, 8 variable residues between constant flanks
# Protocol: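 Multiplexed peptide-cDNA fusion cleavage assay. 8-mer variable peptides flanked by constant Cys-Ala (N-term) and Ala-Gly-Asn-Ala-Ser-Ala-Ser-Ala (C-term) and conjugated to a cDNA oligonucleotide were bead-immobilised via the N-terminus. They were treated with purified furin at a 1:10 enzyme:substrate ratio in 50 mM HEPES pH 7.5, 1 mM CaCl2, 100 mM NaCl for 7.5, 15 or 30 min. Released cDNA was counted by next-generation sequencing, and log counts versus no-furin controls were lowess-adjusted and converted to robust Z-scores.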
# Chain of furin, P09958 (P09958 whole entry): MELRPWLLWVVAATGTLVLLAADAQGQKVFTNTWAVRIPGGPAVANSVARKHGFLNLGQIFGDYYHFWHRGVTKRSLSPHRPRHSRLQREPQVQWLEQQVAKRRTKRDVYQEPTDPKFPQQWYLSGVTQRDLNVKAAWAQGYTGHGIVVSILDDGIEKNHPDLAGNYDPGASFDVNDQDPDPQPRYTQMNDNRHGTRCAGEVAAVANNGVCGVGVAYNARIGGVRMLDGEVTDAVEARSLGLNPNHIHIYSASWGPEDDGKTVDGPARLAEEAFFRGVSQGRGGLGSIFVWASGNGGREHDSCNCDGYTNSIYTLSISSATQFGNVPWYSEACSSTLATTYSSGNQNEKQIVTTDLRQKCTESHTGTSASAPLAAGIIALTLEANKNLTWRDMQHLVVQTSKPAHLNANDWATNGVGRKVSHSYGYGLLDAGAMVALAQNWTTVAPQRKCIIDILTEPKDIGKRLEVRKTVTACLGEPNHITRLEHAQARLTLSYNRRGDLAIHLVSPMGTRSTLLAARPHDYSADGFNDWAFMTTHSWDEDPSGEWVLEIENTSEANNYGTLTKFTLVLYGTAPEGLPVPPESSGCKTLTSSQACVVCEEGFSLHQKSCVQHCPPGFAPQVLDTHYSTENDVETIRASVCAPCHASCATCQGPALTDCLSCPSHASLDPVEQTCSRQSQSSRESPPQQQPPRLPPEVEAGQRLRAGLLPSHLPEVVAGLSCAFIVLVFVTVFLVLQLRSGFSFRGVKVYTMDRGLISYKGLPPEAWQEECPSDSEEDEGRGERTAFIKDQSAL
Sequence,furin cleavage Z-score (7.5 min),furin cleavage Z-score (15 min),furin cleavage Z-score (30 min)
CAVVCVSMSYAGNASASA [HC83],0.357 (inactive),0.79 (inactive),-0.758 (inactive)
CARRKRSAALAGNASASA [FS-2371],10.8 (active),11.7 (active),9.76 (active)
CARRKRHDIAAGNASASA [FS-3053],9.56 (active),8.72 (active),8.78 (active)
CARRGRSGGAAGNASASA [FS-2227],-0.325 (inactive),-0.173 (inactive),-0.877 (inactive)
CARTKREAGAAGNASASA [FS-2189],10.6 (active),10.5 (active),7.02 (active)
CARKNRPAGAAGNASASA [FS-1729],-0.275 (inactive),-0.752 (inactive),-0.0808 (inactive)
CARNHRDAGAAGNASASA [FS-1756],1.3,0.109 (inactive),0.263 (inactive)
CARRKRKGSDAGNASASA [FS-2451],0.854 (inactive),2.01,1.02
CASTPCSAALAGNASASA [HC2543],-1.2 (inactive),-0.501 (inactive),0.383 (inactive)
CARRKRSAGAAGNASASA [FS-1779],11.3 (active),10.7 (active),8.77 (active)
CARAQRSAGAAGNASASA [FS-1994],0.322 (inactive),0.0646 (inactive),1.56
CAMEVCSQHLAGNASASA [HC1710],0.136 (inactive),0.13 (inactive),-0.0969 (inactive)
CAMEECAQHLAGNASASA [HC21],-0.625 (inactive),-0.0837 (inactive),-0.768 (inactive)
CATLHGPTPLAGNASASA [HC969],0.77 (inactive),0.336 (inactive),-0.402 (inactive)
CAEDEREISVAGNASASA [HC1292],0.521 (inactive),-0.358 (inactive),1.28
CARYARWAGAAGNASASA [FS-1808],3.25,3.55 (active),4.67 (active)
CARYHRDAGAAGNASASA [FS-1809],1.33,1.22,0.229 (inactive)
CARYARKIEPAGNASASA [FS-2847],0.34 (inactive),1.98,2.59
CARRQRRVPGAGNASASA [FS-3060],0.752 (inactive),1.27,2.47
CARRKRHISVAGNASASA [FS-3262],5.85 (active),5.59 (active),7.18 (active)
CARRKRRAPLAGNASASA [FS-2594],4.11 (active),6.31 (active),6.38 (active)
CAMEECQQHLAGNASASA [HC39],1.54,0.787 (inactive),2.55

Sequence,furin cleavage Z-score (7.5 min),furin cleavage Z-score (15 min),furin cleavage Z-score (30 min)
CALALPQRAYAGNASASA [HC561],0.0304 (inactive),1.97,1.07
CAQVVTSTWVAGNASASA [HC2162],0.38 (inactive),0.0342 (inactive),0.112 (inactive)
CAEWVTSTWVAGNASASA [HC2168],0.00297 (inactive),0.984 (inactive),0.871 (inactive)
CAVVCCSISYAGNASASA [HC2044],0.197 (inactive),-0.41 (inactive),-0.348 (inactive)
CARKKREKKKAGNASASA [FS-2964],-0.433 (inactive),-0.316 (inactive),0.927 (inactive)
CARKKRYDRKAGNASASA [FS-2395],4.56 (active),7.7 (active),7.88 (active)
CARKKRATHSAGNASASA [FS-2562],11.5 (active),12.2 (active),9.97 (active)
CARKKRSTKKAGNASASA [FS-2270],5.56 (active),7.13 (active),6.85 (active)
CARKKRREEKAGNASASA [FS-1828],-0.326 (inactive),2.8,0.74 (inactive)
CARKKRADKKAGNASASA [FS-2961],5 (active),6.53 (active),5.44 (active)
CAMEECSQTLAGNASASA [HC1758],0.0304 (inactive),0.61 (inactive),0.799 (inactive)
CAVLNPSVAAAGNASASA [HC787],-0.311 (inactive),-0.0498 (inactive),-0.157 (inactive)
CAPKGRPKRAAGNASASA [FS-1047],11.3 (active),13.3 (active),9.54 (active)
CAQGTRFKRAAGNASASA [FS-847],11.1 (active),10.3 (active),8.39 (active)
CAPLKRFKRAAGNASASA [FS-699],12.2 (active),12 (active),9.3 (active)
CAILGGWVAAAGNASASA [HC1066],-0.934 (inactive),-0.574 (inactive),-1.27 (inactive)
CAQLGRPKRCAGNASASA [FS-1248],8.77 (active),10.3 (active),8.22 (active)
CAPLLLLLLAAGNASASA [HC558],-0.475 (inactive),-2.1 (inactive),0.488 (inactive)
CAREGNASRCAGNASASA [HC276],-0.0161 (inactive),-0.511 (inactive),-0.0787 (inactive)
CAEVQCHRPSAGNASASA [HC2362],0.385 (inactive),1.46,0.778 (inactive)
CAWRVSAEEYAGNASASA [HC1202],-0.863 (inactive),-1.63 (inactive),-0.815 (inactive)
